Holding throughout (assay): DAPPL (digital affinity profiling via proximity ligation, sequencing); 10 mM Tris-HCl pH 7.5, 50 mM NaCl, 1 mM DTT, 4% glycerol, room temperature, 30 min; GST-TFs on glutathione beads, 16-mer random dsDNA library, 0.1% formaldehyde crosslink after washing; high values mean tight binding
The target of one assay is T1, FEV (Homo sapiens, UniProt Q99581 1-238).
T1 sequence: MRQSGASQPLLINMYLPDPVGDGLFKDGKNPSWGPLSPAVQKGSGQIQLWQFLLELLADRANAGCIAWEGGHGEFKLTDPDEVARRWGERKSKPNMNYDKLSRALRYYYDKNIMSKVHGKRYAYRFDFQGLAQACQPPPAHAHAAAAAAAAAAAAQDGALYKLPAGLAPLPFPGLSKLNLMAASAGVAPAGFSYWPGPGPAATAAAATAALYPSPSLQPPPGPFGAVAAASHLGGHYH
The settings on record: protein: recombinant; tags: N-terminal GST; dsDNA, one strand shown. In a few lines: (§1)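 Binding signal is each hexamer's read frequency for a factor divided by its frequency in the tag-only sample. The factors were GST-fused human transcription factors from yeast, captured on glutathione beads, DNA-barcoded and pooled with that sample. Pools were incubated with 200 nmole of a random double-stranded 16-mer DNA library in Tris/NaCl/DTT/glycerol buffer at room temperature for 30 min, then washed, crosslinked with 0.1% formaldehyde, proximity-ligated with BsaI/T4 ligase (1 h, 37 °C), PCR-amplified and sequenced on an Illumina NextSeq500.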

In the next assay the target is ETV5 (Homo sapiens, UniProt P41161 1-510). Particulars: protein: recombinant; tags: N-terminal GST; dsDNA, one strand shown. In a few lines: as §1
ETV5, sequence (P41161 whole entry): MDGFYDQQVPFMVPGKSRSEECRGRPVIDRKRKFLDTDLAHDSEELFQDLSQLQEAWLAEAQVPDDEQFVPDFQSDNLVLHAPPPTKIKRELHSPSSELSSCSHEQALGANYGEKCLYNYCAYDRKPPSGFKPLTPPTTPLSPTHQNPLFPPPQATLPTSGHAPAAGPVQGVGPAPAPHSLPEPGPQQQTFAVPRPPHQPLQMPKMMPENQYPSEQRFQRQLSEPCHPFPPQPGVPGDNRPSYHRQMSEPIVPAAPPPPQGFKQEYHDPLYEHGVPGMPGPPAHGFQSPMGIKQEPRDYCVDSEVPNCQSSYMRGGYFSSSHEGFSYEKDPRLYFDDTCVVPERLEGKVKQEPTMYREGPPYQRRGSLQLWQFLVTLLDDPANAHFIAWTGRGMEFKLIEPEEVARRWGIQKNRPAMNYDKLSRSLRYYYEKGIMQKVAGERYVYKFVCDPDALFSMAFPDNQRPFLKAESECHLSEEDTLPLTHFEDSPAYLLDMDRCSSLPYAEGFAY
In the next assay the target is HSF1 (Homo sapiens, UniProt Q00613 1-529). The settings on record: protein: recombinant; tags: N-terminal GST; chain copies: 3; dsDNA, one strand shown. In a few lines:
as §1

The next assay concerns the target T2, SPIC (Homo sapiens, UniProt Q8N5J4 1-248).
T2 sequence: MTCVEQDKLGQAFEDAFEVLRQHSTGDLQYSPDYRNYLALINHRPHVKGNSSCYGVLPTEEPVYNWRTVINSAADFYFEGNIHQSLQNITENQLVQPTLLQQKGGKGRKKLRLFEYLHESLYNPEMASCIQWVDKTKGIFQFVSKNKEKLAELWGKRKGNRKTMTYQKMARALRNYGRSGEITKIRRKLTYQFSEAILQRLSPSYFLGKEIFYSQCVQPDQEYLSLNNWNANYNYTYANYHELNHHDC
The settings on record: protein: recombinant; tags: N-terminal GST; dsDNA, one strand shown. In a few lines:
as §1

For another assay, the target named is ELF4 (Homo sapiens, UniProt Q99607 1-663). Particulars: protein: recombinant; tags: N-terminal GST; dsDNA, one strand shown. In a few lines:
as §1

In another assay the target is T3, ELK4 (Homo sapiens, UniProt P28324-2 1-405).
T3 sequence: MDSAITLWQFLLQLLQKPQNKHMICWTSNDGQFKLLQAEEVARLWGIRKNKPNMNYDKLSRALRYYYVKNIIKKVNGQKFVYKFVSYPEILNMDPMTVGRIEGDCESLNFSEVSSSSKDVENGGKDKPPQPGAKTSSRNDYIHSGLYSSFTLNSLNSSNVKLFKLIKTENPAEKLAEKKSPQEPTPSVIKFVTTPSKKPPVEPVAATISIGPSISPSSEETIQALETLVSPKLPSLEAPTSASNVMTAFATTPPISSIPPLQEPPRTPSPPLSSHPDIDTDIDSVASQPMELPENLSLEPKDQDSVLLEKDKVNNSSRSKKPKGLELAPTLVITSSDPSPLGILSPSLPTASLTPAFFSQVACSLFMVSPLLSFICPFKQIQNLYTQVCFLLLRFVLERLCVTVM
The settings on record: protein: recombinant; tags: N-terminal GST; dsDNA, one strand shown. In a few lines: as §1

The target in a further assay is T4, ETV2 (Homo sapiens, UniProt O00321 1-342).
T4 sequence: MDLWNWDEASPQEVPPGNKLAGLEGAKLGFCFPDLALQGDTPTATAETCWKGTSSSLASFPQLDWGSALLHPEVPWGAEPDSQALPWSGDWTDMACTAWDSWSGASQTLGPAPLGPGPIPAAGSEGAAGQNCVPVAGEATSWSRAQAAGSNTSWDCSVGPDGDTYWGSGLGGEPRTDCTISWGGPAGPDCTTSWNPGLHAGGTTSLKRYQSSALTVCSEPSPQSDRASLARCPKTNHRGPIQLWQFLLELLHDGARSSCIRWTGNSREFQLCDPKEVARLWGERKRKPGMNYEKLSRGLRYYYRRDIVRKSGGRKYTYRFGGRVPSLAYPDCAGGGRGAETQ
The settings on record: protein: recombinant; tags: N-terminal GST; dsDNA, one strand shown. In a few lines:
as §1

A further assay addresses T5, ELF3 (Homo sapiens, UniProt P78545 1-371).
T5 sequence: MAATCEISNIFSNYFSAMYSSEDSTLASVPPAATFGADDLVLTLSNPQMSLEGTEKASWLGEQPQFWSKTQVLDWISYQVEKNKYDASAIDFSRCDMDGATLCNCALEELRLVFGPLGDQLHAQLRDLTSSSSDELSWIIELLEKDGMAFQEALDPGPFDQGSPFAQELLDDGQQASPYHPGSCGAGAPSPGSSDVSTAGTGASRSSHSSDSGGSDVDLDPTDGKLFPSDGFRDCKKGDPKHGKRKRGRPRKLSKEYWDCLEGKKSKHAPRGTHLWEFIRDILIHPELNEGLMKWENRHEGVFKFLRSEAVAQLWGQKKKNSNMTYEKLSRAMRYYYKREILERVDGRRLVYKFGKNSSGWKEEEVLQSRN
Particulars: protein: recombinant; tags: N-terminal GST; dsDNA, one strand shown. In a few lines: as §1

The next assay addresses CRX (Homo sapiens, UniProt O43186 1-299). The settings on record: protein: recombinant; tags: N-terminal GST; dsDNA, one strand shown. In a few lines:
as §1

The next assay has as its target ETV1 (Homo sapiens, UniProt P50549 1-477). Particulars: protein: recombinant; tags: N-terminal GST; dsDNA, one strand shown. In a few lines:
as §1

The target in the next assay is T6, ERF (Homo sapiens, UniProt P50548 1-548).
T6 sequence: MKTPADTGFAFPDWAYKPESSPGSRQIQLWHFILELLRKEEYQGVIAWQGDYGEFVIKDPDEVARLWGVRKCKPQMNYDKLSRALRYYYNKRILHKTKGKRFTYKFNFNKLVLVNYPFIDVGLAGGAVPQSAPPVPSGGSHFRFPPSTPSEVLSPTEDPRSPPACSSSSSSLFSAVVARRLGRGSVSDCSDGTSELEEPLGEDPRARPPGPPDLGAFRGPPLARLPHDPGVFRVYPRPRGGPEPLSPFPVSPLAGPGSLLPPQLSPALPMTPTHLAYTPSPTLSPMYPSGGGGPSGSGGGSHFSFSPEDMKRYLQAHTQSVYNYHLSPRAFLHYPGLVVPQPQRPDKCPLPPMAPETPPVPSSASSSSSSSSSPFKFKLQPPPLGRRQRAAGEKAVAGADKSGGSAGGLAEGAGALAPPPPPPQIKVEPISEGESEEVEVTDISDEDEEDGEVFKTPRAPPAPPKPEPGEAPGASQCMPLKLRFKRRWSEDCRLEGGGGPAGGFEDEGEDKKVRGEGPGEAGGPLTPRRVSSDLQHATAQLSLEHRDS
The settings on record: protein: recombinant; tags: N-terminal GST; dsDNA, one strand shown. In a few lines: as §1

In a further assay the target is T7, ETV3L (Homo sapiens, UniProt Q6ZN32 1-361).
T7 sequence: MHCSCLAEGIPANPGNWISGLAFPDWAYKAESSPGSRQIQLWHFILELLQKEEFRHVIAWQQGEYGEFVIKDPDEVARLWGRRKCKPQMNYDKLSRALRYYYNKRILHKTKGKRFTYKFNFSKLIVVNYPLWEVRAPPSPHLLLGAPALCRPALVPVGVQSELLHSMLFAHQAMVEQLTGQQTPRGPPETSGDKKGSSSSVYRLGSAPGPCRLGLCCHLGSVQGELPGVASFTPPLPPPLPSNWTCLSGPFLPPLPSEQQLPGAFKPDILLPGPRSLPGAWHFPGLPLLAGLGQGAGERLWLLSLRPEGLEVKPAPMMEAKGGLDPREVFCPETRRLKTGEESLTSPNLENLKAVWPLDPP
Particulars: protein: recombinant; tags: N-terminal GST; dsDNA, one strand shown. In a few lines:
as §1

A further assay deals with T8, ETS2 (Homo sapiens, UniProt P15036 1-469).
T8 sequence: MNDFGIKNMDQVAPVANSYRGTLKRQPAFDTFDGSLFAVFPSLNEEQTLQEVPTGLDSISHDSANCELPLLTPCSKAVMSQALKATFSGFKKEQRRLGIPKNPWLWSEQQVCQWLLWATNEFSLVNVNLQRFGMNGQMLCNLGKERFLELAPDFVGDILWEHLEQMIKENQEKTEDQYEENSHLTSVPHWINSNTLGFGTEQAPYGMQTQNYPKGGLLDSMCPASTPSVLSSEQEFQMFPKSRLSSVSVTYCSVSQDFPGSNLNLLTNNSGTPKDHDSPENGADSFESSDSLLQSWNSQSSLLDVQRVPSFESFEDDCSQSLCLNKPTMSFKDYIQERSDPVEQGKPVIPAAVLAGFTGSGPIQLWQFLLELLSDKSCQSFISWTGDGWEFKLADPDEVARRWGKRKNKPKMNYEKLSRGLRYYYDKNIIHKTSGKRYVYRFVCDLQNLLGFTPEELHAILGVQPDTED
Particulars: protein: recombinant; tags: N-terminal GST; dsDNA, one strand shown. In a few lines:
as §1

Another assay addresses T9, SPDEF (Homo sapiens, UniProt O95238 1-335).
T9 sequence: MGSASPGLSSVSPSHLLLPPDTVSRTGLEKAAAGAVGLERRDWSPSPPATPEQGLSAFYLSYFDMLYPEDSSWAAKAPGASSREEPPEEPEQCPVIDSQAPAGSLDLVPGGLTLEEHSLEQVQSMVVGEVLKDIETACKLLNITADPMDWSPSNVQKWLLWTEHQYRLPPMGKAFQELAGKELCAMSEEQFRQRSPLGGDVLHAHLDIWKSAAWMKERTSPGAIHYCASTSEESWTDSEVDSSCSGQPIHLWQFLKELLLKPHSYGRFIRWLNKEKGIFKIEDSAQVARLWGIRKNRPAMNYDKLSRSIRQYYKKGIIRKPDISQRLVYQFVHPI
The settings on record: protein: recombinant; tags: N-terminal GST; dsDNA, one strand shown. In a few lines:
as §1

Another assay addresses T10, ETV7 (Homo sapiens, UniProt Q9Y603 1-341).
T10 sequence: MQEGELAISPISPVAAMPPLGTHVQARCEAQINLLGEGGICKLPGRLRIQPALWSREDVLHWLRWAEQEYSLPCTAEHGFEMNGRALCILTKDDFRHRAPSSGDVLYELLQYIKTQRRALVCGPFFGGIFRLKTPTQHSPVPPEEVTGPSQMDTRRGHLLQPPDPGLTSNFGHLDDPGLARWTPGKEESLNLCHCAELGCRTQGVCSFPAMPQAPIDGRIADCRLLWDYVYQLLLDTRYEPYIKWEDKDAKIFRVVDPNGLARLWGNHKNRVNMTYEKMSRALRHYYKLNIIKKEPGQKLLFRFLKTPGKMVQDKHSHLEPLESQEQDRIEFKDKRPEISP
Particulars: protein: recombinant; tags: N-terminal GST; dsDNA, one strand shown. In a few lines: as §1

The next assay deals with T11, ELF5 (Homo sapiens, UniProt Q9UKW6-2 1-255).
T11 sequence: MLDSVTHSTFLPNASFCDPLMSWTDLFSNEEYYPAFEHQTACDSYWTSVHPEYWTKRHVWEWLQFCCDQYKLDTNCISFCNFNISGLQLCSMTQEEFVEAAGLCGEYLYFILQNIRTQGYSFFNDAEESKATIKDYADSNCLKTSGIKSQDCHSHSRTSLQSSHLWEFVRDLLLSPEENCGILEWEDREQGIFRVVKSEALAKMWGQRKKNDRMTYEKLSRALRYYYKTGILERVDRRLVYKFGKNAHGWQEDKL
The settings on record: protein: recombinant; tags: N-terminal GST; dsDNA, one strand shown. In a few lines:
as §1

The next assay concerns the target T12, ETV3 (Homo sapiens, UniProt P41162-2 1-143).
T12 sequence: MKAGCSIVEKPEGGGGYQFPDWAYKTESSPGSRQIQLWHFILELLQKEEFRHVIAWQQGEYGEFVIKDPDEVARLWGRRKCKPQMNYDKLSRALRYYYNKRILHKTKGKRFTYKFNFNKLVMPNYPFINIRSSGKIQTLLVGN
Particulars: protein: recombinant; tags: N-terminal GST; dsDNA, one strand shown. In a few lines: as §1

Another assay concerns the target ETV6 (Homo sapiens, UniProt P41212 1-452). The settings on record: protein: recombinant; tags: N-terminal GST; dsDNA, one strand shown. In a few lines:
as §1

ELF4, sequence (Q99607 whole entry): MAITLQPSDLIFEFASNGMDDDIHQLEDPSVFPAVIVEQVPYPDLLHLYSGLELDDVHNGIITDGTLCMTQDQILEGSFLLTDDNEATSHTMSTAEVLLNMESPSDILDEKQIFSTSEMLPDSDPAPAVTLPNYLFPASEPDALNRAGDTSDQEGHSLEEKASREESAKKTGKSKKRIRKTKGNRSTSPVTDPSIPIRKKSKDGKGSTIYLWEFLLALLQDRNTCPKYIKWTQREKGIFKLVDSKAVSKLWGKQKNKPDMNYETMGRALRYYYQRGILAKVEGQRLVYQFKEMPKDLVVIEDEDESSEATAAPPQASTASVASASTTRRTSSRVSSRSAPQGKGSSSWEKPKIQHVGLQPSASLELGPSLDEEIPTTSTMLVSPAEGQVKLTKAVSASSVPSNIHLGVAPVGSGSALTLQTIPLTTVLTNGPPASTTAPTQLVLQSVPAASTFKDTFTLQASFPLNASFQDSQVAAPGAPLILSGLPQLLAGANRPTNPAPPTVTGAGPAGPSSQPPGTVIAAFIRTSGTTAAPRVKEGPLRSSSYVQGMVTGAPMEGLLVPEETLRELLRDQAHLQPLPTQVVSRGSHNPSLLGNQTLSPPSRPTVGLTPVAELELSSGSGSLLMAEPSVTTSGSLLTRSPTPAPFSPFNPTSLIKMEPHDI
CRX, sequence (O43186 whole entry): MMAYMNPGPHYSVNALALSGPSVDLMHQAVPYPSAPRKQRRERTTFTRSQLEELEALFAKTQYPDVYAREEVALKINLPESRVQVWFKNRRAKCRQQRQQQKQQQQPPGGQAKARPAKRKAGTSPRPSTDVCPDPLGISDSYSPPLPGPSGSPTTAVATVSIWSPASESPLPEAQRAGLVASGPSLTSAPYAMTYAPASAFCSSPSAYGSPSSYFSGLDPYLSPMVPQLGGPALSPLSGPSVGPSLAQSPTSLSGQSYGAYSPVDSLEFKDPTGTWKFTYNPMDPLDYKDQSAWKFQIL
ETV1, sequence (P50549 whole entry): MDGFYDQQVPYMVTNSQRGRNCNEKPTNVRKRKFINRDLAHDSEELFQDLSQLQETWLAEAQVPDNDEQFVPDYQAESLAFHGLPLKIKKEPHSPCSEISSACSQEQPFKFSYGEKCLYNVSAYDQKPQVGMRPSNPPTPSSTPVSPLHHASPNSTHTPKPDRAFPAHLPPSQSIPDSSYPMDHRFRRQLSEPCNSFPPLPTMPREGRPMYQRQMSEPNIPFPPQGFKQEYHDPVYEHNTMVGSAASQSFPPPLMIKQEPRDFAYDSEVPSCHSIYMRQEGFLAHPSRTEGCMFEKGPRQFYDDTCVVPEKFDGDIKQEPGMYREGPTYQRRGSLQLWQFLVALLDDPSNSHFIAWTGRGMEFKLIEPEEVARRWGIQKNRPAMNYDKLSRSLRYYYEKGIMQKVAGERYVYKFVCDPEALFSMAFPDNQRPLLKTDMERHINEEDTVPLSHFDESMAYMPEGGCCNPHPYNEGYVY
HSF1, sequence (Q00613 whole entry): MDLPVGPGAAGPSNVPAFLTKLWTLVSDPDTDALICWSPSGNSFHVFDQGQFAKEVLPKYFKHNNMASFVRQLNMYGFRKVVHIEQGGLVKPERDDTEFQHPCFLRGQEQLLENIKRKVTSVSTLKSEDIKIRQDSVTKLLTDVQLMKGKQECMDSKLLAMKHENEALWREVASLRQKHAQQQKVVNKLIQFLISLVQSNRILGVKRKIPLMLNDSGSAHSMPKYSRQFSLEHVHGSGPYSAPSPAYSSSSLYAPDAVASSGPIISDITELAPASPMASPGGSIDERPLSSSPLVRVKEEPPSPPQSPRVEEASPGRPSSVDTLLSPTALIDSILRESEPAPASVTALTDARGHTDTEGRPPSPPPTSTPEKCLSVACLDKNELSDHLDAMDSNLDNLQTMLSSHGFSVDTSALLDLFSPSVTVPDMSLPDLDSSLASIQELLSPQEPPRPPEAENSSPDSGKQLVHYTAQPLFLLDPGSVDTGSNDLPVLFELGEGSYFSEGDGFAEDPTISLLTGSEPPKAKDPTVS
ETV6, sequence (P41212 whole entry): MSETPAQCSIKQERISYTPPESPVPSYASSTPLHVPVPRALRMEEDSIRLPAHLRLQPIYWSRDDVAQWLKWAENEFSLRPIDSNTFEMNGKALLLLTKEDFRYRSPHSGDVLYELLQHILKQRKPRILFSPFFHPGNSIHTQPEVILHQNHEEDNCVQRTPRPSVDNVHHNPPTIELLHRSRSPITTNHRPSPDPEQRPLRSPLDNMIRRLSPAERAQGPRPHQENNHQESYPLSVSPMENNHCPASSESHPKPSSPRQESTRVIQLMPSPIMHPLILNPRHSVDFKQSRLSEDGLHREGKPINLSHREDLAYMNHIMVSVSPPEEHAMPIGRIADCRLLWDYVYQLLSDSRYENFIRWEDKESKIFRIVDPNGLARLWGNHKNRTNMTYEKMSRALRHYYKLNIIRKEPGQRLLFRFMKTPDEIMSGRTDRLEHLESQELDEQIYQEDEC

Turning to TGCGAT, the binding signal in the assay with FEV was 1.08 fold enrichment (6-mer frequency, TF over GST control); with ETV5, 1.1 fold enrichment (6-mer frequency, TF over GST control); with HSF1, 1.23 fold enrichment (6-mer frequency, TF over GST control); with SPIC, 1.3 fold enrichment (6-mer frequency, TF over GST control); with ELF4, 1.2 fold enrichment (6-mer frequency, TF over GST control); in the assay with ELK4, 1.2 fold enrichment (6-mer frequency, TF over GST control). The binding signal in the assay with ETV2 was 1.17 fold enrichment (6-mer frequency, TF over GST control); with ELF3, 1.03 fold enrichment (6-mer frequency, TF over GST control); with CRX it was 1.43 fold enrichment (6-mer frequency, TF over GST control); with ETV1 it was 1.06 fold enrichment (6-mer frequency, TF over GST control); with ERF, 1.24 fold enrichment (6-mer frequency, TF over GST control); with ETV3L it was 1.27 fold enrichment (6-mer frequency, TF over GST control). The binding signal with ETS2 is 1.14 fold enrichment (6-mer frequency, TF over GST control); with SPDEF, 1.15 fold enrichment (6-mer frequency, TF over GST control); with ETV7, 1.23 fold enrichment (6-mer frequency, TF over GST control); with ELF5 it was 1.11 fold enrichment (6-mer frequency, TF over GST control); with ETV3, 1.23 fold enrichment (6-mer frequency, TF over GST control); with ETV6, 1.16 fold enrichment (6-mer frequency, TF over GST control).

(Values after paper PMC7862700, “An all-to-all approach to the identification of sequence-specific readers for epigenetic DNA modifications on cytosine”.)
